High-throughput results deposited in PubChem by several laboratories.
Only some compounds are listed: those with a hit (about 22% of all), similar ones and a draw of the others.
CYP2C19 act: activators of human cytochrome P450 2C19; recombinant CYP2C19, luciferin-H EGE luminescence; stronger effect = higher value; 0 = fully inhibited enzyme, 1 = untreated enzyme; activation factor at 5 µM; 96,000 tested, under 10 active; AID 1025;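 active = activation factor of at least 2 at 5 µM in the primary screen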;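 also: 0 = wells with 2.5 mM tranylcypromine and 1 = vehicle-only wells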
CYP2C9 inhib: blocks human cytochrome P450 2C9 | CYP2C9 Supersomes, luciferin-H conversion, luminescence | inhibition, % at 5 µM | 96,000 compounds, 20% hits;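 active = blocking of liver enzyme CYP2C9 beyond about 50% at 5 µM, limit read from the data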
Target sequence (P11712 whole entry, looked up): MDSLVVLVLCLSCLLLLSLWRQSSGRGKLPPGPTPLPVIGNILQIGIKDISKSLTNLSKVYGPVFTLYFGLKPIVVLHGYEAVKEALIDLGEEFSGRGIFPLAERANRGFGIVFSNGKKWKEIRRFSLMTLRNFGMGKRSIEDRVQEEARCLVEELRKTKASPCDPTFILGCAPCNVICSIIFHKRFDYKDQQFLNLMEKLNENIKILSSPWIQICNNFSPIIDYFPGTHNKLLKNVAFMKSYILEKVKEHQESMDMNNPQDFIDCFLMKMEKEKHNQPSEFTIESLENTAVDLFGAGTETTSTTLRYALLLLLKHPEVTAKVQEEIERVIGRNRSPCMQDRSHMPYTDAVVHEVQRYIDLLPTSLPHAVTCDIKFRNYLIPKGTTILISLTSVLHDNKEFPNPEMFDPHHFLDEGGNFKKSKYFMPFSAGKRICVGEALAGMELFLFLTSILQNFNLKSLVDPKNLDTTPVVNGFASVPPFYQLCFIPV
CYP2C19 inh: blocks human cytochrome P450 2C19; CYP2C19 Supersomes, luciferin-H EGE luminescence, 30 min; inhibition, % at 5 µM; 96,000 compounds, 21% hits; AID 778; P33261;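 active = CYP2C19 inhibition above a set limit at 5 µM in the primary screen, cut at about 50% in these data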;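 also: plate controls were negative control wells for no effect and 2.5 mM tranylcypromine positive control for full effect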
E-sel TNF inh: TNF alpha driven E-selectin expression inhibition; HUVEC TNFa-induced E-selectin immunofluorescence, high content; inhibition, % at 2 µM; AID 1246; 120,000 compounds, 0.71% hits;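 active = inhibition above the batch mean plus 3 SD, and confirmed as a hit on visual image review, cut at about 43% in these data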;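 also: 0% = TNF-stimulated DMSO wells and 100% = unstimulated control wells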
F-actin modifier: alters cytoskeleton assembly in HUVEC cells; inhibition, % at 2 µM; 91,000 compounds, 0.18% hits; HUVEC TNFa F-actin phalloidin imaging, high content;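 active = inhibition above the batch mean plus 3 SD and confirmed as a hit by visual image inspection, cut at about 30% in these data, passing the limit was not always enough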
CYP2C9 act: increases human cytochrome P450 2C9 activity. recombinant CYP2C9, luciferin-H conversion, luminescence; stronger effect = higher value; factor 1 = untreated enzyme, 0 = blocked. activation factor at 5 µM. 96,000 compounds, 1.4% hits. AID 1024;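 active = activation factor of 2 or more for CYP2C9 at a 5 µM dose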;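 also: 0 = sulfaphenazole-blocked wells and 1 = vehicle-only wells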
An asterisk follows results filed as active; · = not tested or not shown.

SMILES | CYP2C19 act | CYP2C9 inhib | CYP2C19 inh | E-sel TNF inh | F-actin modifier | CYP2C9 act
CC(C)Oc1cc(O)c2c(=O)c(-c3ccc(O)cc3)coc2c1 | 1.1 | 96.5* | -9.0 | -36.3 | · | 0
COc1ccc(/C=C/C(=O)c2ccccc2)cc1COc1ccc(F)cc1 | 0.8 | 64.8* | 16.2 | -14.2 | -33.8 | 0.4
O=C(CSC1=NCCN1)C1COc2ccccc2O1 (configuration not stated) | 0.4 | 66.9* | 60.6* | -26.6 | · | 0.3
CCCS(=O)(=O)N1CCCC(C(=O)N2CCC(Cc3ccccc3)CC2)C1 (configuration not stated) | 0.3 | 50.7* | 68.8* | 5.6 | 3.9 | 0.5
COc1cccc(/C=N/Nc2snc(SC)c2C#N)c1 | 0.7 | 65.7* | 29.6 | 5.2 | 8.5 | 0.3
CCCc1nn(-c2cc(Cl)ccc2OC)c2c1C(=O)CCC2 | 0.4 | 41.8 | 58.6* | -2.7 | -10.9 | 0.6
COc1ccccc1C(=O)Nc1ccc2c(c1)nc1n2CCSC1 | 0.8 | -97.2 | 17.8 | · | -14.3 | 2*
CC1(c2ccc3noc(-c4ccccc4)c3c2)OCCO1 | 0.5 | 44.7 | 50.3* | -21.3 | · | 0.6
COC(=O)c1ccc(C)c(NC(=O)CCSc2ccccc2)c1 | 0.7 | 55.4* | 29.4 | -36.9 | -25.6 | 0.4
CN1CCN(CC(=O)Nc2ccccc2[N+](=O)[O-])CC1 | · | · | · | 0.9 | · | ·
CCC(CC)c1nc(NCCC(=O)O)c2ccccc2n1 | 1 | 4.5 | -3.0 | -4.8 | -27.7 | 1
O=C(CN1CCCCC1)Nc1cccc(-n2cnnn2)c1 | 0.7 | 0.4 | 34.7 | -10.6 | -3.4 | 1
Cc1nc2ccccn2c1C(=O)C(=O)Nc1cc(F)ccc1F | · | · | · | -1.7 | · | ·
c1cnc(Oc2ccc(-c3nnco3)cc2)cn1 | 0.5 | 15.2 | 53.5* | · | 6.7 | 0.8
CCOC(=O)c1[nH]c2c(c1-c1ccccc1)C(=O)CC(c1ccc(OC)c(OC)c1)C2 (configuration not stated) | · | · | · | -19.6 | · | ·
CCCn1c(SCC(=O)Nc2ccccc2-c2ccccc2)nnc1-c1ccoc1C | 0.2 | 87.1* | 81.9* | -15.3 | · | 0.1
COc1ccc(Cn2c(=O)c3cccnc3n(Cc3ccc([N+](=O)[O-])cc3)c2=O)cc1 | · | · | · | -27.8 | · | ·
N#Cc1cc2c(nc1SCc1cccnc1)CCC2 | 0.1 | 22.9 | 86.6* | 12.5 | 13.4 | 0.8
CCOc1ccc(/C=C2\C(=O)c3ccccc3OC2c2ccccc2)cc1 (configuration not stated) | 0.5 | 42.4 | 51.5* | 9.0 | 24.3 | 0.6
CCOC(=O)N1CCN(C(=O)c2cc3cc(Br)ccc3oc2=O)CC1 | 0.9 | 2.0 | 12.9 | -11.1 | -4.7 | 1
Cc1ccccc1NC(=O)c1ccccc1NC(=O)c1ccco1 | 0.8 | 49.7 | 18.0 | -19.9 | -8.8 | 0.5
Cc1csc(NC(=O)c2ccccc2O)n1 | 1 | 12.0 | -1.8 | -10.8 | -7.3 | 0.9
CCOc1ccc(-n2cnnn2)cc1S(=O)(=O)N1CCCCC1 | 1.1 | -28.0 | -13.8 | -16.9 | 3.2 | 1.3
O=C(NCCN1CCOCC1)c1cc(=O)[nH]c2ccc(Br)cc12 | 1.2 | -15.3 | -21.8 | 0.2 | 26.7 | 1.2
Cc1c(Cc2c(Cl)cccc2Cl)c(=O)ccn1C(C)c1ccccc1 (configuration not stated) | 0.1 | 44.8 | 90.1* | · | 7.8 | 0.6
SMILES | CYP2C19 act | CYP2C9 inhib | CYP2C19 inh | E-sel TNF inh | F-actin modifier | CYP2C9 act
Cc1cccc(C)c1NC(=O)CSc1nnc(-c2ccoc2C)n1C | 0.7 | -1.3 | 32.3 | · | 10.9 | 1
Cc1cc(N2CCCC2)c(C)cc1C=O | 0.7 | 61.9* | 27.7 | 25.3 | -4.7 | 0.4
O=C(Nc1nccs1)c1nc(-c2ccccc2)n(-c2ccccc2)n1 | 1 | -4.8 | -4.1 | 43.0* | -0.6 | 1
CCOC(=O)n1c(=O)n(Cc2c(Cl)cccc2Cl)c2ccccc21 | 0.4 | 48.0 | 60.6* | 4.0 | -15.1 | 0.5
CC(=C1C(=O)c2ccccc2C1=O)N1CCc2ccccc2C1 | 0.2 | 63.3* | 80.9* | 3.7 | -1.1 | 0.4
O=C(Cc1ccc(-c2ccccc2)cc1)N1CCOCC1 | 0.3 | 65.4* | 73.6* | -21.7 | -7.4 | 0.3
CC1=C(C(=O)Nc2ccccc2C)C(c2ccc(C)o2)N2C(=O)CSC2=N1 (configuration not stated) | 0.9 | 5.6 | 9.9 | 17.3 | 4.5 | 0.9
CSCCC(C(=O)OCC(=O)c1ccc(C)c(C)c1)N1C(=O)c2ccccc2C1=O (configuration not stated) | · | · | · | 3.5 | · | ·
COc1ccc(CCN2C(=O)c3ccncc3C2=O)cc1OC | 0.8 | 19.3 | 17.4 | -16.2 | -6.2 | 0.8
CCn1c(CSc2nnc(-c3ccoc3C)n2C)nc2cc(S(=O)(=O)N(C)C)ccc21 | · | · | · | -21.0 | · | ·
CCOC(=O)C1C(=O)Oc2ccc3ccccc3c2C1C1CCOC1=O (configuration not stated) | 0.4 | -80.9 | 59.8* | · | · | 1.8
C(=N\Nc1ccc(-n2ccnc2)nn1)/c1ccccc1 | 0 | 93.4* | 98.2* | -6.7 | 6.1 | 0.1
COCCCNc1nc(SCc2ccccc2)nc2sc3c(c12)CCC3 | 0.7 | 60.9* | 25.3 | -12.2 | 22.3 | 0.4
CCOC(=O)c1c(C2CC2)csc1NC(=O)COC(=O)c1cnc(Cl)c(Cl)c1 | · | · | · | 20.4 | · | ·
COc1cccc(C2=NOC(C(=O)Nc3ccc(OC)c(OC)c3)C2)c1 (configuration not stated) | 0.9 | -11.9 | 12.7 | · | 1.1 | 1.1
Cc1cccc(C)c1N1C(=O)C2ON(c3ccccc3)C(c3ccncc3)C2C1=O (configuration not stated) | 0 | 100.0* | 100.0* | 11.2 | 18.8 | 0
C=CCOC(=O)C1=C(C)Nc2nc3ccccc3n2C1c1ccncc1 (configuration not stated) | 0.4 | 58.0* | 62.4* | · | -2.0 | 0.4
c1ccc(-c2onc3c2CCCC3)cc1 | 0.4 | -2.9 | 57.8* | -14.7 | -9.7 | 1
CC1CCN(S(=O)(=O)c2ccc3ncn(CC(=O)N(C)Cc4ccccc4)c(=O)c3c2)CC1 | 0.8 | 48.6 | 18.1 | · | -32.3 | 0.5
O=C(CCS(=O)(=O)c1ccc(Br)cc1)Nc1ccc2c(c1)OCO2 | · | · | · | -43.7 | -4.2 | ·
Cc1ccc(C(C(=O)NC(C)(C)C)N(Cc2ccc3c(c2)OCO3)C(=O)c2ccc(CN3CCOCC3)o2)o1 (configuration not stated) | · | · | · | -11.2 | · | ·
Cc1cc(C)nc(NC(=O)CSc2nc3ccccc3o2)n1 | 0.4 | 19.4 | 63.4* | 3.3 | · | 0.8
COc1cc2c(cc1OC)C(c1ccc(-c3ccc(Cl)c(Cl)c3)o1)=NCC2 | 0.2 | 94.8* | 82.9* | 4.5 | 21.0 | 0.1
O=C1Nc2ccccc2C12OCC1(CO2)COC2(OC1)C(=O)Nc1ccccc12 (configuration not stated) | 0.5 | 43.6 | 49.1 | -2.6 | -1.2 | 0.6
